About 580 (24%) of roughly 2,400 compounds were called active. These entries were drawn from the full list. Unmarked numbers belong to inactive results.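 Rule for the calls: active = activity change at or above the mean plus 3 SD of buffer wells without dofetilide, per plate; inactive = the rest.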
Biological target: Potassium voltage-gated channel subfamily KQT member 2 (Rattus norvegicus) (UniProt O88943)
Assay: KCNQ2 potentiation in CHO cells – cell-based, FluxOR thallium flux, counter-screen for hERG block protector project, confirmation (AID 1942);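 note: normalized value minus buffer-control mean plus three SD of buffer wells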
Settings: FluxOR thallium flux fluorescence, at 10 µM, active compounds read high

Sequence of Potassium voltage-gated channel subfamily KQT member 2 (Rattus norvegicus) (O88943 whole entry, looked up): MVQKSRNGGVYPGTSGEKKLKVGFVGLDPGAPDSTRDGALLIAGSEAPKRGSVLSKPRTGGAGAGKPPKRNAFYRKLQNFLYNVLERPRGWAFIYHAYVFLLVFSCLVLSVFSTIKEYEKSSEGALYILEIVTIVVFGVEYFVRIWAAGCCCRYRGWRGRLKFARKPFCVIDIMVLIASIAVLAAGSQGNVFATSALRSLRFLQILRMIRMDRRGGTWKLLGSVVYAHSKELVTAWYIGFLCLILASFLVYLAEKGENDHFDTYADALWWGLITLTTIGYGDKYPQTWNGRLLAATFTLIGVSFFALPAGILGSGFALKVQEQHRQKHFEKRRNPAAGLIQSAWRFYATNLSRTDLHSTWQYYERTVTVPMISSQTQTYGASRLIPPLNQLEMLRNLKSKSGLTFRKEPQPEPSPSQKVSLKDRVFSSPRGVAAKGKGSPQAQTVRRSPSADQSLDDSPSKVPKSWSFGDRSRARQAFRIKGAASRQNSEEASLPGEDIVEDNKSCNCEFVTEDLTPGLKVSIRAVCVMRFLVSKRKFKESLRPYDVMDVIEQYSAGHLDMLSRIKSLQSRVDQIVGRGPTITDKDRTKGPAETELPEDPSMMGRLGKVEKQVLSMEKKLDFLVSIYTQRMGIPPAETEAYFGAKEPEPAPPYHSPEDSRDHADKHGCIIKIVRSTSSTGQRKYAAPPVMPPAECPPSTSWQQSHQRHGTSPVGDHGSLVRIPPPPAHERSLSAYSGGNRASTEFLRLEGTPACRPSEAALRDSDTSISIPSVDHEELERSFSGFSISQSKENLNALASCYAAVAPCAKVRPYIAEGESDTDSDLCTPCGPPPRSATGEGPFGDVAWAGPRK

SMILES	activity change, less the hit threshold
O=C(NC(=S)Nc1nc(-c2ccccc2)cs1)c1ccco1	-0.7%
COc1ccc(Cn2c(O)cc(=O)[nH]c2=O)cc1	-20.5%
COc1ccccc1Cn1c(=S)[nH]c2ccc(Br)cc2c1=O	-7.4%
CN(C)c1ccc(NC(=O)CCCc2ccccc2)cc1	0.2% (active)
CC(C)(C)c1cc(-c2n[nH]c(=S)n2-c2ccccc2F)n[nH]1	11.5% (active)
CC(C)OC(=O)CSc1nnc(C2CCCCC2)n1N	-21.8%
C=CCNC(=S)N/N=C(\C)c1ccc(OC)cc1	-13.1%
CN1C(=O)C2(OCC(C)([N+](=O)[O-])CO2)c2ccccc21 (stereo unspecified)	-9.8%
CCN(CC)C(=S)NC(=O)c1ccc(OC)c(Br)c1	-11%
Cc1sc2nc[nH]c(=S)c2c1-c1ccccc1	41.3% (active)
COc1cc(NC(=O)CCCOc2ccc(Cl)cc2Cl)c(C(=O)O)cc1OC	-18.7%
CC1=NNC(=O)C1CC(=O)N/N=C/C=C/c1ccccc1 (stereo unspecified)	-21.4%
Cc1ccc(NC(=S)NC(=O)c2cncc(Br)c2)cc1Cl	-17.8%
CCOc1cc(NC(=S)N2CCC(C(N)=O)CC2)c(C(=O)OC)cc1OCC	-11.5%
O=C(NC(=S)N(CCc1ccccc1)CCc1ccccc1)c1ccco1	36% (active)
O=C(CSCc1cnn(-c2ccccc2)c1-n1cccc1)NCc1cccnc1	-9%
O=C(CNCC1CCCO1)N1CCCCCC1 (stereo unspecified)	-15.5%
COc1ccccc1C(=O)NC(=S)NNC(=O)c1sc2ccccc2c1Cl	77% (active)
COc1ccc(-n2ncc3c2CC(C)(C)CC3NC(=O)c2cn[nH]c2)cc1 (stereo unspecified)	-22.9%
CC(Oc1ccc(Cl)cc1Cl)C(=O)Nc1cccnc1 (stereo unspecified)	-25.1%
CSc1nc2sc3c(c2c(=S)[nH]1)CC(C)(C)OC3	73.2% (active)
O=C(O)COc1ccc(NC(=O)c2ccc3c(c2)C(=O)N(C2CCCCC2)C3=O)cc1	-6.7%
COc1cc(C(=O)NCc2ccc(-c3nc4ccccc4o3)cc2)cc(OC)c1OC	-13.9%
CCOc1ccc(/C=C2\CCc3ccccc3C2=O)cc1	-13.5%

SMILES	activity change, less the hit threshold
Cc1ccc(Nc2nc(-c3cccs3)cs2)nc1	-16.1%
Cc1ccc(C(=O)O)cc1-c1ccc(/C=C2\SC(=O)N(CC(=O)Nc3ccccc3)C2=O)o1	-22%
Cc1cc(=S)[nH]c2c(C)cccc12	-3.9%
N#C/C(=N/Nc1ccc([N+](=O)[O-])cc1)C(=N)N1CCCCC1	-6.1%
Cc1ccc(C(C)NC(=O)C2CCCC2)cc1C (stereo unspecified)	37.3% (active)
C=CCN(c1cccc(C(F)(F)F)c1)S(=O)(=O)c1cccc(C(=O)OCC(=O)Nc2ccccc2)c1	-0.5%
Cc1ccc(-c2nc3c(Cl)cc(Cl)cc3c(=O)n2O)cc1	142% (active)
O=C(Nc1ccsc1C(=O)O)c1ccccc1Cl	-14.7%
CC(C)C(NC(=O)c1ccccc1)C(=O)N/N=C\c1ccco1 (stereo unspecified)	-20.2%
O=C(CSc1cccc[n+]1[O-])C12CC3CC(CC(C3)C1)C2	-11.8%
Cc1nc(-c2cc(C#N)c(Sc3ccc(Cl)cc3Cl)nc2C)cs1	-16.9%
Cc1cccc(NC(=S)NC(=O)c2ccc(Br)o2)c1C	12.7% (active)
Cc1cc([N+](=O)[O-])ccc1-c1ccc(C2Nc3ccccc3C(=O)N2O)o1 (stereo unspecified)	-3.8%
Cc1cccnc1NC(=O)c1csnn1	-13.6%
O=C(NC(=S)N1CCN(Cc2ccc3c(c2)OCO3)CC1)c1cccc(Br)c1	46.4% (active)
CN(C)S(=O)(=O)c1cccc(C(=O)Nc2cccnc2)c1	-13.5%
Cc1ccccc1Cc1c(C)nc2c(C(=O)NCc3ccc4c(c3)OCO4)cnn2c1C	-18.7%
Cc1onc(-c2ccccc2)c1C(=O)NC(=S)Nc1sc2c(c1C#N)CCC(C)C2 (stereo unspecified)	-3.3%
Oc1ccc(N2CCN(C(c3cccnc3)c3nnnn3Cc3ccccc3)CC2)cc1 (stereo unspecified)	-10.2%
CC12CCC(C(=O)OC3CCCCC3)(OC1=O)C2(C)C (stereo unspecified)	-26.6%
S=c1[nH]nc(-c2cccs2)n1/N=C/c1c(Cl)cccc1Cl	13.1% (active)
O=C1C(c2ccccc2)C(c2ccccc2)NC(c2ccccc2)C1c1ccccc1 (stereo unspecified)	-17.9%
O=C(O)CCCn1cc(NC(=O)COc2ccc(F)cc2)cn1	-25.3%
Brc1ccc(-c2csc(N3CCCCCC3)n2)cc1	-13.8%

SMILES	activity change, less the hit threshold
CCN(CC)S(=O)(=O)c1ccc2[nH]c(=O)cc(C(=O)Nc3cccc(C(C)=O)c3)c2c1	-14.9%
CN(CC(=O)Nc1nc2ccccc2s1)S(=O)(=O)c1ccc(Cl)cc1	-27%
Cc1ccc(C)n1-n1c(C)nc2scc(-c3ccccc3)c2c1=O	-30.9%
Cn1ncc2c(NNC(=O)c3ccc(O)cc3)ncnc21	-24.5%
COc1cc(NS(=O)(=O)c2ccc(NC(=S)Nc3ccccc3)cc2)nc(OC)n1	-20.8%
Cc1ccc(CNS(=O)(=O)c2ccc(C(F)(F)F)cc2)n1C	-26.5%
CCC(C)C(NC(=O)C(C)NC(=O)CNC(=O)CNC(=O)OCc1ccccc1)C(=O)OC (stereo unspecified)	-19.3%
O=C(NC(=S)Nc1cccc([N+](=O)[O-])c1)c1ccco1	-20.7%
Cc1ccc(C(C)C)cc1OCCn1cncn1	-20.3%
CC1(C)Cc2c(sc3[nH]c(=S)n(Cc4ccccc4)c(=O)c23)CO1	11.3% (active)
Cc1cc(=O)[nH]c(=S)n1-c1ccccc1	-31%
CC1=C(C#N)C(Nc2cc(C)ccn2)(C(F)(F)F)C(=O)N1 (stereo unspecified)	-18.4%
O=C(NNc1c(F)c(F)cc(F)c1F)c1cc2ccccc2oc1=O	-13%
CCC1(C)Cc2c(sc3nc(SC)[nH]c(=S)c23)CO1 (stereo unspecified)	101% (active)
COc1ccc(C(=O)Nc2ccccc2C(=O)O)cc1Cl	-8.6%
CN(C)/C=C1/C(=O)N(c2ccc([N+](=O)[O-])cc2)N=C1c1ccccc1	-5.3%
O=C(NC(=S)NNC(=O)[C@H]1C[C@@H]1c1ccccc1)c1cccc(F)c1	-30.9%
Nc1nc2n(n1)C1(CCCCC1)C1=C(CCCC1)N2	-18.5%
CCOC(=O)c1c(-c2ccc(C)o2)csc1NC(=S)NC(=O)N(C)C	24.3% (active)
C/C(Nc1cccc(F)c1)=C(/C#N)C(N)=O	-14.7%
COc1ccc(OC)c(NC(=O)C(=S)NC2CCCCC2)c1	-21.2%
COc1cccc2sc(Nc3nnc(-c4ccc(F)cc4)o3)nc12	45.4% (active)
c1ccc(Cn2ncc3c(N4CCN(C(c5ccccc5)c5ccccc5)CC4)ncnc32)cc1	-29.3%

— PubChem BioAssay AID1942 (Johns Hopkins Ion Channel Center, 2009)
